As usually defined, the inhibition is the change of the read-out against control, counted positive when it falls.

Where “and” joins values, the source holds several entries; their conditions need not be identical. Equal entries are not always repeated. Hit rate of the full screen: of about 340,000 compounds, about 260 (0.076%) were called active. Shown is part of a subset that was picked to be rich in actives. Unmarked numbers belong to inactive results.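 Rule for the calls: active = highest replicate inhibition at or above 60% at 9 µM, even if other replicates fall short; inactive = all replicates below 60% inhibition.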

The assay concerns Kaposi's sarcoma herpesvirus LANA C-terminal domain (residues 932-1162) DNA binding. Description: blockers of LANA C-terminal domain DNA interaction – biochemical, fluorescence polarization, FAM-LBS DNA, MBP-C-LANA, single point, primary screen (AID 504423).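 Note: 0% = neutral control wells and 100% = 4 µM acridine orange control.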 The note with it: at 9 µM, active compounds read high.
Take `Cc1cccn2c(CNCC(C)Oc3cccnc3)c(C(=O)N3CCOCC3)nc12` (stereo not given): the inhibition was -1.19%. For `CC(NC(=O)CN(C)S(=O)(=O)c1ccc(F)cc1)C1CC2CCC1C2` (stereo not given), the inhibition is -0.793%. For the compound `COc1ccc2c(c1)c1ncn(Cc3ccccn3)c(=O)c1n2C`, the inhibition was -1.99%. For `CCOC(=O)C1CCN(C(=O)Cn2nc(C)c3c(C)n(-c4ccccc4)nc3c2=O)CC1`, the inhibition is -0.173%. The value for `CCC(C)(C)c1ccc(OCC(=O)N(C)C)c(C(C)(C)CC)c1` was 1.97%.

Take `Cc1sc2ncn(CC(=O)NCCCC(=O)NCc3ccc(F)cc3)c(=O)c2c1C`: the inhibition is 0.451%.

For the compound `CC(C)n1c(=S)[nH]c2cc(C(F)(F)F)ccc21`, the inhibition was -0.144%.

For `CCOc1ccccc1N1CCN(C(=O)c2ccc3[nH]c(C)c(C)c3c2)CC1`, the inhibition is -1.79%.

Regarding `CN1CCC2(CC1)NC(=O)NC2=O`, the inhibition was 0.656%. The value for `C(=N/N1CCN(c2ccccc2)CC1)/c1cccs1` was -0.282%; that for `CCC(=O)OCc1c(C(F)(F)F)nn(C)c1Oc1cccc(C(F)(F)F)c1` was 0.811%. Turning to `COc1cc(CN2CCN(Cc3ccc(C)cc3)CC2)c([N+](=O)[O-])cc1OC`, the inhibition is -0.737%. Turning to `COc1cccc2c1CCC(NC(C)=O)C2=O` (stereo not given), the inhibition is -1.29%. `COc1ccccc1-c1c(C#N)c(N)nc2c1CCC2`: the inhibition is 1.17%. Regarding `Cc1cc(/C=N/Nc2ccc([N+](=O)[O-])cn2)c(C)n1-c1cccc(C(=O)O)c1`, the inhibition is 64.5% (active). Consider `CCCn1c(N)c(C(=O)CSc2nnc3n2CCCCC3)c(=O)[nH]c1=O`, for which the inhibition was -2.38%. `CCOC(=O)c1sc(/N=C/Nc2nc(C)c(C(=O)OCC)s2)nc1C`: the inhibition was -0.364%. The value for `O=C(Cc1ccc(S(=O)(=O)N2CCOCC2)s1)Nc1ccc(Br)c(C(F)(F)F)c1` was -0.373%. `Cc1cc(Br)ccc1NC(=O)CN(C)C(=O)CN1C(=O)NC2(CCCC2)C1=O`: the inhibition was 0.321%. The value for `C=CC1=C(C(=O)O)N2C(=O)[C@@H](NC(=O)/C(=N\OCC(=O)O)c3csc(N)n3)[C@H]2SC1` was 22.9%.

For the compound `CSc1nc(-c2ccccc2)nc(C(Cl)Cl)n1`, the inhibition was 1.16%.

For `O=C(c1ccc(=O)oc1)N1CCC(C(O)(c2ccccc2)c2ccccc2)CC1`, the inhibition is 1.16%.

As for `CO/N=C(\C(=O)N[C@@H]1C(=O)N2C(C(=O)O)=C(COC(C)=O)CS[C@H]12)c1csc(N)n1` (stereo in doubt), the inhibition was 8.29% and 6.28% and 10.6%. Consider `O=C(COC(=O)COc1cccc(F)c1)NCC1CCCCC1`, for which the inhibition was -1.07%. With `O=C(Nc1c(Br)cc2c(c1Br)Cc1ccccc1-2)C(F)(F)F`, the inhibition was -0.671%.

As for `O=C(CN1CCN(c2ncccn2)CC1)Nc1ccccc1C(F)(F)F`, the inhibition is -0.265%. Consider `CCCN(CC(=O)NC(=O)NC1CCCCC1)CC(=O)Nc1cc(Cl)ccc1Cl`, for which the inhibition was -0.226%.

Take `CCC(C)C1(C2CCCC2)NC(=O)NC1=O` (stereo not given): the inhibition was 3.17%. In the case of `COCCCNC(=O)C1CC(=O)N(c2ccc(C)cc2)C1` (stereo not given), the inhibition was 0.062%. For the compound `CCCN(CC(=O)Nc1ccccc1C)C(=O)c1ccc(OCC(=O)N2CCOCC2)c(OCC)c1`, the inhibition was 0.13%. For `Cc1cc(NC(=O)/C=C/C(=O)N(c2ccccc2C)C(C(=O)NC2CCCC2)c2ccc(F)cc2)no1` (stereo not given), the inhibition was 0.894%. As for `O=C(Nc1ccc2sc3ccccc3c(=O)c2c1)c1ccccc1Cl`, the inhibition was -0.526%. `CCOC(=O)C1=C(O)/C(=C/c2ccc(OCC(=O)Nc3ccc(C)cc3)cc2)N=C1C`: the inhibition is 0.825%. The value for `COc1ccc(CN2CCN(Cc3ccc(OC)c(OC)c3OC)CC2)cc1` was 79% (active).

For `CSc1ccc(S(=O)(=O)NCC(=O)OCC(=O)NC2(C#N)CCCCC2)cc1[N+](=O)[O-]`, the inhibition is -0.312%. For the compound `CCCN(C(=O)COC(=O)CNS(=O)(=O)c1ccc(NC(C)=O)cc1)C1CCS(=O)(=O)C1` (stereo not given), the inhibition is -0.76%. For `O=C(NCc1ccncc1)c1cccc(NS(=O)(=O)c2ccc(F)c(F)c2)c1` the value was -0.916%; for `COc1ccc(/C=N/NC(=O)Cn2cc(C(F)(F)F)ccc2=O)cc1`, 0.0809%; for `CCOc1ccc(CN2CCC(n3nccc3NC(=O)C3CC3)CC2)cc1CO`, 1.61%. With `COc1cc(OC)cc(-c2c(-c3cccs3)c3cc(-c4ccc(OC)nc4)ccc3n2C)c1`, the inhibition was -0.213%. Consider `CCC(CC)c1nnc(NC(=O)C2CCN(C(=O)c3ccco3)CC2)s1`, for which the inhibition is 0.307%. Consider `COCc1ccc(CN2CCC(Oc3ccc(C(=O)NCc4ccccn4)cc3)CC2)o1`, for which the inhibition was -1.54%. `Cn1cc(S(=O)(=O)N2CCC(Cc3ccccc3)CC2)c(=O)n(C)c1=O`: the inhibition is 1.59%. Turning to `COC(=O)C[n+]1cccc2ccccc21`, the inhibition is 70.1% (active).

Take `CCOC(=O)c1cc(C(=O)Nc2ccc(S(=O)(=O)Nc3ccc(OC)cc3)cc2)nn1C`: the inhibition is -1.57%. Regarding `CCC1CCCCN1CCNC(=O)c1[nH]c(C)c(C(C)=O)c1C` (stereo not given), the inhibition is 5.48%. With `COc1cccc(-c2nc3n(n2)C(c2ccccc2Cl)C(C(N)=O)=C(C)N3)c1` (stereo not given), the inhibition was -1.68%.

Take `CC(C)Cn1c(=O)c2ccccc2n2c(CCC(=O)NCc3ccccn3)nnc12`: the inhibition is -0.283%. Regarding `CCOc1ccc(N(CC)S(=O)(=O)c2cccc3nsnc23)cc1`, the inhibition was 3.87%. The value for `CCCCNS(=O)(=O)c1ccc(S(=O)(=O)n2cnc3ccccc32)cc1` was 0.219%. Consider `Cc1ccc(OCCNC(=O)c2cccc(S(=O)(=O)N3CCN(Cc4ccccc4)CC3)c2)cc1`, for which the inhibition was -0.305%. For `COC(=O)c1c(C)oc(C)c1S(=O)(=O)Nc1ccc(C(C)C)cc1` the value was -0.597%; for `C=CCN(Cc1nc(-c2cc(OC)c3c(c2)OCO3)oc1C)C1CCS(=O)(=O)C1` (stereo not given), -0.881%. With `Cc1ccc(S(=O)(=O)n2oc(=O)c(C3CCCCC3)c2N)cc1`, the inhibition is -3.57%. On to `CCNC(=O)COc1cc(C)c(Br)c(C)c1`, for which the inhibition was 0.138%.

(Values after PubChem BioAssay AID504423 (Broad Institute, 2011).)
